Screening results (PubChem)
Sampled rows, rich in hits. Any-hit rate of the full collection: about 3.7%.
TMEM16A act: mouse TMEM16A channel activation, primary screen; HEK293 TMEM16A/YFP-H148Q/I152L, iodide quench fluorescence; hits give low values; B-score at 10 µM; 0.3% of 340,000 active;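 active = fluorescence-ratio B-score plate-corrected deviation score at least 3 library SD below zero, with starting fluorescence score within 5 deviations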;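 note: channel opened by trigger with iodide after compound preincubation; score built on the fluorescence ratio of max minus min over baseline; more negative score means more quench and so TMEM16A activation or potentiation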
CHT PAM: allosteric activators of human choline transporter CHT; Q9GZV3; CHT-expressing cells, membrane potential dye, choline EC20; hits give high values; LV-AA mutant CHT in HEK293 cells; B-score at 10 µM; 0.49% of 310,000 active; AID 488977;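 active = initial fluorescence not abnormally high and integrated response B-score, plate-corrected, over 3 SD above library mean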
Kir21 block: Kir2.1 (mouse) channel inhibition; HEK293-Kir2.1, FluxOR thallium flux fluorescence; hits give low values; B-score at 10 µM; 0.85% of 310,000 active; AID 1672;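 active = fluorescence ratio B-score at or below minus 3 SD of library scores, with starting-brightness B-score within 2 SD, cut at about -4.2 in these data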;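 note: channel flux triggered by added potassium and thallium sulfate stimulus; B-score of peak minus minimum fluorescence over baseline after thallium stimulus; more negative B-score means stronger Kir2.1 block with less thallium influx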
ANO1 block: mouse TMEM16A channel inhibition, primary screen. HEK293 TMEM16A/YFP iodide influx fluorescence, ionomycin. normalized B-score (activity score, 25-100; higher = stronger inhibition) at 10 µM. 1.2% of 310,000 active. AID 588511;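 active = ratio plate-corrected score three or more library SD toward inhibition, starting fluorescence score within five deviations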;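 note: score derived from kinetic fluorescence span divided by baseline fluorescence per well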
GPR7 antagonist: blocks human GPR7 receptor signaling. P48145. GPR7-expressing cells, fluorescence antagonist assay. inhibition, % at 4.4 µM. 1.1% of 290,000 active. AID 1861; in the data active = inhibition above about 16%, passing the limit was not always enough;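 note: cells stimulated with the agonist NPW; 0% = agonist with vehicle and 100% = vehicle without agonist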
Target sequence (P48145 whole entry, looked up): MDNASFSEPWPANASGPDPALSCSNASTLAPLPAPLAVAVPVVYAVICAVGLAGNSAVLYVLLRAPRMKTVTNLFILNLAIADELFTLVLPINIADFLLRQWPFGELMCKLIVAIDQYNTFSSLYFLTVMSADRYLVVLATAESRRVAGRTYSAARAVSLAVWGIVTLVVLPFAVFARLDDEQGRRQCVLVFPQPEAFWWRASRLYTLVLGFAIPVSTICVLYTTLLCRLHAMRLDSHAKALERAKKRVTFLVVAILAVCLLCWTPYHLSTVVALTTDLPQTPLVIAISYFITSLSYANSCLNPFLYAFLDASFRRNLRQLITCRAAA
CHT inh: inhibits the human high affinity choline transporter; Q9GZV3; AID 488975; 0.86% of 310,000 active; B-score at 10 µM; CHT-expressing cells, membrane potential dye, choline response; hits give low values;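 active = B-score over 3 SD under the library average, and starting fluorescence ratio not unusually high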;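 note: choline stimulus applied at its EC90 after an EC20 pre-addition; B-score computed on integrated fluorescence ratio after choline addition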
CHT inh conf: confirmation of human choline transporter CHT inhibitors; 70% of 2,400 active; AID 493221; CHT activity remaining % of control (hits give low values), % at 10 µM; CHT-expressing cells, choline membrane potential dye; LV-to-AA substituted CHT, HEK293 cells; shares compounds with CHT inh;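 active = choline transporter activity left, mean of duplicates at 10 µM, below buffer-only control mean minus 3 SD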;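 note: depolarization triggered by choline at its EC90 following an EC20 pre-addition; 0% = hemicholinium-3 full block and 100% = buffer-only control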
HEK293 MPD ctr: CHT inhibitor counter-screen hit in parental HEK293 cells; 4% of 2,400 active; AID 493222; shares compounds with CHT inh; membrane potential ratio readout (active if shifted either direction beyond buffer ±3SD; no single direction) at 10 µM; membrane potential dye, choline response; active = decrease or increase beyond buffer ±3SD;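 note: parental cells lack the transporter so any hit is non-specific; ratio is peak minus trough fluorescence over baseline after EC90 choline challenge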
* marks the source's active call; other numbers are inactive results; i = inactive; x = no result shown.

SMILES	TMEM16A act	CHT PAM	Kir21 block	ANO1 block	GPR7 antagonist	CHT inh	CHT inh conf	HEK293 MPD ctr
CCn1c(SCC(=O)Nc2ccc(C)cc2)nc2sc3c(c2c1=O)CCN(C)C3	i	i	-1.27	i	-22.7	i	x	x
CCCc1nc(NCCO)c(C#N)c2c1CCCC2	i	i	0.09	i	-18.5	-8.02*	i	i
O=C(C1CCCN(c2ncnc3c2nc2n3CCCCC2)C1)N1CCN(c2ccccc2)CC1 (stereo not given)	i	i	1.96	i	-20.8	-6.4*	14.9%*	i
O=C(c1ccc(O)cc1)c1ccc(Cl)cc1	i	i	-0.93	i	3.7	-5.99*	50.0%*	i
O=C(O)CCN1C(=O)CC(N2C(=O)/C(=C/c3ccc(Cl)cc3)SC2=S)C1=O (stereo not given)	i	i	0.86	i	0.0	-6.21*	58.2%*	i
CC(=O)c1c(C)[nH]c(C(=O)NCC2CCCCC2)c1C	i	i	1.37	i	-10.3	i	x	x
O=C1CC(NNC(=O)c2cccc(F)c2)C(=O)N1 (stereo not given)	i	i	-1.28	i	-2.1	i	x	x
O=C(COC(=O)c1ccc(Cl)cc1O)NC(=O)C1CCCCC1	i	i	0.06	i	-26.0	i	x	x
Cc1c(NC(=O)CN2CCCC(C)C2)ccc2nsnc12 (stereo not given)	i	i	-0.48	i	-4.1	i	x	x
Cn1c(SCc2nc3ccccc3s2)nnc1-c1cccs1	i	i	-1.91	i	14.6	-5.1*	56.2%*	i
CN(C)CCNC(=O)C(=O)NCC(c1ccc2c(c1)OCO2)N1CCN(c2ccc(F)cc2)CC1 (stereo not given)	i	i	-0.01	i	2.9	-5.5*	45.0%*	i
CCOC(=O)N1CCC(NC(=O)C2CCCN(Cc3nc(-c4cccc(Cl)c4)oc3C)C2)CC1 (stereo not given)	i	i	-0.13	i	-2.1	-6.39*	51.4%*	i
CCNC(=S)N(CCc1c(C)[nH]c2ccc(C)cc12)Cc1cccs1	i	i	-2.14	i	5.8	i	x	x
COC(=O)COc1ccc2c(c1)O/C(=C\c1cccc([N+](=O)[O-])c1)C2=O	i	i	-0.85	i	10.3	i	x	x
CCCc1nnc(NC(=O)c2nc(S(=O)(=O)Cc3cccc(C)c3)ncc2Cl)s1	i	i	-4.01	i	-3.5	-5.2*	29.7%*	i
O=C(CCC(=O)c1cccs1)c1cccs1	i	i	-0.05	i	3.3	i	x	x
CS(=O)(=O)c1ccc2nc(NC(=O)Nc3ccc(Cl)cc3)sc2c1	i	i	0.51	i	5.0	i	x	x
COCC(C)NS(=O)(=O)c1ccc(C(=O)NCCCn2ccc3ccccc32)cc1 (stereo not given)	i	i	-0.01	i	7.8	i	x	x
Cc1csc(NC(=O)CSc2nc(C(C)C)nc3ccccc23)n1	i	i	-3.71	i	-8.0	-5.87*	60.2%*	i
Cc1ccc(C(=O)NCC(=O)OCC(=O)Nc2ccccc2C#N)s1	i	i	-0.59	i	-4.2	-12.9*	65.2%*	i
CCOC(=O)c1cc(NC(=O)CNCC(c2ccccc2)N(C)C)cc(C(=O)OCC)c1 (stereo not given)	i	i	-1.93	i	27.9	-6.77*	33.1%*	2.19*
CC(C)C(NC(=O)c1ccccc1Cl)C(=O)OCc1nc2scc(-c3ccccc3Cl)c2c(=O)[nH]1 (stereo not given)	i	i	0.48	i	-0.3	-5.08*	i	i
CC(C)(C)n1ncc2c(=O)n(CC(=O)OCc3ccccc3)cnc21	i	i	-0.59	i	2.0	-6.71*	i	i
O=C(Cc1ccc(O)cc1)N/N=C/c1cccnc1	i	i	-0.22	i	-6.2	i	x	x
